{"source": "the supplement of paper PMC11624193", "about": "“Coupling cellular drug-target engagement to downstream pharmacology with CeTEAM” (Nature Communications, 2024)", "note": "A number with no mark means an inactive call.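 How the source made its calls: active = log2 fold change beyond 2 SD from the library mean after excluding viability outliers; inactive = within 2 SD.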", "data": [{"molecular_target": "PARP1 L713F-nLuc biosensor (HCT116) (UniProt P09874)", "sequence (P09874 whole entry L713F, looked up)": "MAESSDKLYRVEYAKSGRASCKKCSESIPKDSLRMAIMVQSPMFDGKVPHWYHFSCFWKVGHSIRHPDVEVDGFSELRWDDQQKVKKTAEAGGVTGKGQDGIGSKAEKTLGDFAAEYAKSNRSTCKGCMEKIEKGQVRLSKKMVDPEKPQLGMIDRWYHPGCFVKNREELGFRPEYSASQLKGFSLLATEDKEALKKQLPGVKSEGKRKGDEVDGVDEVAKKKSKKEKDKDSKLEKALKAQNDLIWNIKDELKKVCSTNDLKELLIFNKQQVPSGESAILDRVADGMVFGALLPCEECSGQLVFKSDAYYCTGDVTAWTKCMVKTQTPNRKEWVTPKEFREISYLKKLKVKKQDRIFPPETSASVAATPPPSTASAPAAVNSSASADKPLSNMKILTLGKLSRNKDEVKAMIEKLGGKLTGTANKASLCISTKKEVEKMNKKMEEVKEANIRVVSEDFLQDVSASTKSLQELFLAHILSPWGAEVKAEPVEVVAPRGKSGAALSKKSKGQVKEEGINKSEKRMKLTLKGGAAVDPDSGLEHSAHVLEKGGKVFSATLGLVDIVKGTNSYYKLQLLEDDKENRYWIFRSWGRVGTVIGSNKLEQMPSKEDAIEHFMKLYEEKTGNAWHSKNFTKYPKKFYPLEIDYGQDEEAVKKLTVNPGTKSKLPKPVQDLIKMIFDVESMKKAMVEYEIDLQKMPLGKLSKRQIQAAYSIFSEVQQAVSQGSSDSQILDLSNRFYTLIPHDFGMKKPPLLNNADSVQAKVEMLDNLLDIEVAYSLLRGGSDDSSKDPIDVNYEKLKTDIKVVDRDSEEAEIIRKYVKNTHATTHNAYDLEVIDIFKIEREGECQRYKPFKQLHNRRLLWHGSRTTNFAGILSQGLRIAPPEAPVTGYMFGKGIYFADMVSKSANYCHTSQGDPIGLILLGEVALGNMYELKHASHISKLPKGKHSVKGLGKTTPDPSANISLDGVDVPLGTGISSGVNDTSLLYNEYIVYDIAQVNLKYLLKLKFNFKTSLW", "assay": "PARP1 L713F-nLuc/akaLuc ratio relative to DMSO control (biosensor stabilization) (fold change); higher = more PARP1 biosensor stabilization (target engagement / stabilizer), active = hit call of the paper", "conditions": "stock concentration (mM; final µM = stock mM x 1): 10; 24 h", "values": [{"smiles": "COc1ccc(C2CC(c3ccccc3)=NN2c2ccc(S(N)(=O)=O)cc2)cc1", "note": "(configuration not stated)", "PARP1 L713F-nLuc/akaLuc ratio": 1.29}, {"smiles": "Cc1cc(Nc2cc(N3CCN(C)CC3)nc(Sc3ccc(NC(=O)C4CC4)cc3)n2)n[nH]1", "note": "[Tozasertib]", "PARP1 L713F-nLuc/akaLuc ratio": 0.774}, {"smiles": "CC1(C)CN(C(=O)c2ccc(-c3cccc4nc(NC(=O)C5CC5)nn34)cc2)C1", "note": "[Solcitinib]", "PARP1 L713F-nLuc/akaLuc ratio": 0.98}, {"smiles": "COc1cc2c(NC3CCN(C(C)C)CC3)nc(C3CCCCC3)nc2cc1OCCCN1CCCC1", "PARP1 L713F-nLuc/akaLuc ratio": 0.748}, {"smiles": "CC(C)(O)CNc1nc(Nc2ccnc(C(F)(F)F)c2)nc(-c2cccc(C(F)(F)F)n2)n1", "note": "[Enasidenib (AG-221)]", "PARP1 L713F-nLuc/akaLuc ratio": 1.96}, {"smiles": "Cc1c(CN2CCC(Nc3ncnc4sc(CC(F)(F)F)cc34)CC2)ccc2c1cc(C#N)n2Cc1cn[nH]c1", "PARP1 L713F-nLuc/akaLuc ratio": 0.806}, {"smiles": "O=C(Nc1cc(Cl)cc2c1[nH]c1cnccc12)c1cccnc1", "PARP1 L713F-nLuc/akaLuc ratio": 0.723}]}]}
